High-throughput results (PubChem BioAssay)
MPTP inh – blocks calcium-induced mitochondrial swelling; isolated mouse mitochondria, Ca2+ swelling absorbance, 30 min; inhibition, % at 10 µM; 1.4% of 360,000 active; AID 602449;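 active means inhibition of 50% or more, scaled per plate between neutral and stimulator controls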;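 further: 0% = DMSO wells given calcium and 100% = 1 mM EGTA wells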
Mdm2 MdmX PPI – inhibitors of human Mdm2/MdmX interaction | 3% of 330,000 active | SaOS-2 split-luciferase Mdm2/MdmX complementation, luminescence | inhibition, % at 8 µM | O15151+Q00987;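 active means inhibition of at least 50% at 8 µM in the primary screen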
Target sequence (O15151 whole entry, looked up): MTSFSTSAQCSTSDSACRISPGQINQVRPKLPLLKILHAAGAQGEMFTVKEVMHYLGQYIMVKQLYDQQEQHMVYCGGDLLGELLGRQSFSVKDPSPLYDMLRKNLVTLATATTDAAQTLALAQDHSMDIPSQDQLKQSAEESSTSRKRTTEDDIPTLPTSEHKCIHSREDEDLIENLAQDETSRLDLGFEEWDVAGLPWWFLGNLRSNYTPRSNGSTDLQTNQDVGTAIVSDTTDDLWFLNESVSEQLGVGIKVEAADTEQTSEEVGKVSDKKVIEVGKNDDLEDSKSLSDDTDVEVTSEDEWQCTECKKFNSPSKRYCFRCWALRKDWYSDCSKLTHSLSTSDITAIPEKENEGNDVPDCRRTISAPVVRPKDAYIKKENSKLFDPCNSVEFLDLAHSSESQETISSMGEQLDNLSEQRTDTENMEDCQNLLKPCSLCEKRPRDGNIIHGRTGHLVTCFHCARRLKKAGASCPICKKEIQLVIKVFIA
Target sequence (Q00987 whole entry, looked up): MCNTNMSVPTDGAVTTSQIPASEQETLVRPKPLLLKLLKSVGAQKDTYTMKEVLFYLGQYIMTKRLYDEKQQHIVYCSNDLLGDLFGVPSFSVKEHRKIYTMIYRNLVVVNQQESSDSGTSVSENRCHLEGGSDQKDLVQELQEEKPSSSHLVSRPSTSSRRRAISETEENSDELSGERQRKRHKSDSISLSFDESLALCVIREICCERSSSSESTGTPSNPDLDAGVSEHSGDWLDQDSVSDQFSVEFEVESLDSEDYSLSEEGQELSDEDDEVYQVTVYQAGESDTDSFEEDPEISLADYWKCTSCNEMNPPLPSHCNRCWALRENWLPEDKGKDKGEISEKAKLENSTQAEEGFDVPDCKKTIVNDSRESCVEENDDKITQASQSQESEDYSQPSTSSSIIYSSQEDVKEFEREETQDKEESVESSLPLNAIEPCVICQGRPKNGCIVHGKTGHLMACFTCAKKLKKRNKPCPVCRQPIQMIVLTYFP
CSC inhib – blocks cancer stem cells. cancer stem cell-like cells viability, luminescence. 1.1% of 300,000 active. AID 2717. inhibition, % at 7.5 µM; in the data active means inhibition above about 75%; tested in HMLE shEcad cells
Beta cell apopt – blocks beta cell apoptosis; INS-1E cytokine-induced death, ATP luminescence, 48 h; percent of positive-control rescue, neutral wells zero; 0.8% of 300,000 active; AID 435005; protection from apoptosis, % (test concentration not listed);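 active means Every replicate reaches about 75%, or at least half do and their mean reaches it too, limit read from the data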;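 further: 0% = cytokine-treated negative control wells and 100% = positive control rescue; higher means more ATP so stronger rescue from cytokine killing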
Calb FLC – affects C. albicans growth with fluconazole. AID 1979. growth inhibition, % (no concentration beside the values). 0.57% of 300,000 active. C. albicans CaCi-2 (fluconazole-resistant clinical isolate) + fluconazole, Alamar Blue growth, 48 h;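 active means growth inhibition above about 58% in most replicates, limit read from the data, passing the limit was not always enough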;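 further: all wells also contain fluconazole at 8 µg/ml as a sub-toxic cotreatment; 0% = median of DMSO wells and 100% = median of geldanamycin control wells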
MPTP counter – Rhodamine 123 counter-screen of mitochondrial pore hits | 78% of 5,000 active | inhibition, % at 10 µM | shares compounds with MPTP inh | isolated mitochondria, membrane potential, Rhodamine 123 fluorescence; in the data active means inhibition above about 22%;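 further: 0% = DMSO vehicle and 100% = positive control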
MPTP abs DR – dose response confirmation of mitochondrial permeability transition pore inhibitors; shares compounds with MPTP inh; IC50, µM; AID 651561; isolated mitochondria swelling, absorbance; 58% of 780 active; in the data active means IC50 below about 20 µM
MPTP counter DR – MPTP inhibitor counter-screen activity, dose response. isolated mitochondria counterscreen, fluorescence read-out. shares compounds with MPTP inh. IC50, µM. 49% of 780 active; in the data active means IC50 below about 80 µM
* hit, by the source's call; i = inactive; ? = inconclusive; . = not tested or not shown. A selection: hits, their analogues and other compounds. The true share with any hit is near 4.8%.

SMILES	MPTP inh	Mdm2 MdmX PPI	CSC inhib	Beta cell apopt	Calb FLC	MPTP counter	others
O=C(N/N=C/c1cc(Cl)cc([N+](=O)[O-])c1O)NC12CC3CC(CC(C3)C1)C2	84*	30	82*	28	11	5
O=C1CC(c2ccccc2)=NN1c1nc(-c2ccccc2)cs1	67*	4	44	-1	?	42*
O=C1Nc2ccccc2/C1=C/c1ccccc1F	0	17	19	3	-13	.
Cc1ccc(CNc2ncnc3cc(Cl)ccc23)cc1	87*	8	8	25	-2	76*
CCCCCCN(C(=O)CCCCCN1C(=O)NC(c2ccc(-c3ccccc3)cc2)C(C(=O)OCc2ccccc2)=C1C)C(C)C(=O)NCCCC (stereo not given)	.	19	3	8	1	.
CCOC(=O)c1ccc(S(=O)(=O)Nc2ccc3cn[nH]c3c2)cc1	55*	6	-4	13	-1	39*
NS(=O)(=O)c1cccc(NS(=O)(=O)c2ccc(/C=C/C(=O)OCC(=O)c3ccccc3)cc2)c1	60*	20	35	-26	-2	27*
CCc1ccc(NC(=O)Nc2cccc(OC)c2)cc1	63*	-140	.	5	-4	77*
O=C(/C=C/c1ccccc1)c1ccc2c(c1)OCCCCO2	9	-169	0	4	-3	.
CCN(c1cccc(C(F)(F)F)c1)S(=O)(=O)c1ccc2c(c1)CCN2C(=O)C1CC1	62*	21	12	.	-3	64*
COc1cccc(C(=O)O/N=C(\N)c2ccccn2)c1	1	33	-9	8	1	.
O=C(N=C1SCC(=O)N1c1ccccc1Cl)c1ccccc1	0	-77	.	.	-3	.
Cc1ccc(OC2CCN(C(=O)[C@H]3O[C@@H](n4ccc(=O)[nH]c4=O)[C@H](O)[C@@H]3O)CC2)cc1	-1	.	.	.	.	.
Cn1cc(Cl)c(C(=O)NC(=S)Nc2sc3c(c2C#N)CCCCC3)n1	83*	12	17	-1	7	21*
CCOC(=O)c1c(C)[nH]c(C(=O)N/N=C\c2ccccc2Cl)c1C	92*	49	53	4	-5	88*
Cc1cccc(C)c1NC(=O)C(c1ccc(C#N)cc1)n1c(=O)c(-c2cc3ccccc3[nH]2)nc2ccccc21 (stereo not given)	3	.	.	.	.	.
O=C(Nc1nnc(-c2ccc(Cl)cc2)o1)c1nc2ccccc2s1	97*	26	99*	2	4	5	MPTP abs DR=2.6*;MPTP counter DR=13*
Oc1c(Br)cc(Br)cc1/C=N/n1c(-c2ccccc2)n[nH]c1=S	-2	10	1	-9	12	.
CN(C)CC(O)c1ccc(C=Cc2ccc(Cl)cc2)cc1 (stereo not given)	97*	.	.	.	.	-11	MPTP abs DR=17*;MPTP counter DR=>80
O=C(NCCN1C(=O)S/C(=C\c2ccc(Cl)c(Cl)c2)C1=O)c1cnccn1	8	-6	7	-5	2	.
O=C(NCc1ccccc1)C(CCc1ccccc1)n1c(=O)c(-c2ccccc2)nc2ccccc21 (stereo not given)	2	.	.	.	.	.
O=[N+]([O-])c1cc(-n2cnnn2)ccc1N1CCC(Cc2ccccc2)CC1	75*	18	52	18	22	57*
CN1CCN(c2ncnc3c2c(-c2ccccc2)cn3-c2ccc(F)cc2)CC1	80*	22	23	1	10	-5	MPTP abs DR=20*;MPTP counter DR=>80
Cc1ccc(S(=O)(=O)N2CCCCC2)cc1C(=O)N1C(C)CCCC1C (stereo not given)	1	5	12	-2	.	.
CCOc1ccc(S(=O)(=O)Nc2cnc3ccccc3c2)cc1	87*	-4	.	39	9	90*
SMILES	MPTP inh	Mdm2 MdmX PPI	CSC inhib	Beta cell apopt	Calb FLC	MPTP counter	others
Cc1nc(CN(C)C(=O)c2cc(COc3ccc4ncccc4c3)on2)cs1	99*	1	7	42	-2	69*
COc1cccc(C=NNC(=O)c2ccncc2)c1O	2	.	.	.	.	.
CC(C)c1ccc(/C=N/NC(=O)c2cccc(Cl)c2)cc1	74*	.	91*	12	3	65*
CCCCOc1ccc(C(=O)Nc2ccc(N3CCN(C)CC3)cc2)cc1	90*	12	.	9	-24	-8	MPTP abs DR=i;MPTP counter DR=>80
N#Cc1ccccc1S(=O)(=O)NC(=O)[C@H]1O[C@@H](n2cnc3c(N)ncnc32)[C@H](O)[C@@H]1O	1	.	.	.	.	.
CCc1c(C)nc2ncnn2c1NCCc1ccccc1	20	16	-3	27	-1	.
O=C(COc1ccc(F)cc1Br)NCCCN1CCCC1=O	0	16	-18	0	.	.
O=C(CSc1nc(-c2ccccc2)nn1C(=O)c1ccccc1)Nc1cccc([N+](=O)[O-])c1	50*	15	-2	.	7	47*
COc1ccc(C(=O)/C=C/c2cccc(OCc3ccccc3)c2)cc1CSCC(=O)O	6	37	13	0	27	.
OC(c1cc(-c2cccc(Cl)c2)nc2ccccc12)C1CCCCN1 (stereo not given)	82*	.	.	.	.	-19	MPTP abs DR=3.6*;MPTP counter DR=29*
CN1CCN(c2ccccc2NC(=O)c2ccc(OCc3ccccc3)cc2)CC1	78*	27	-7	1	.	-10	MPTP abs DR=9.4*;MPTP counter DR=>80
O=c1cc(CN2CCN(c3ccc(Cl)c(Cl)c3)CC2)c2ccccc2o1	0	.	.	.	.	.
FC(F)Sc1ccc(NC(=S)NC2CCC(NC(=S)Nc3ccc(SC(F)F)cc3)CC2)cc1 (stereo not given)	4	26	25	2	-12	.
O=C(CN1c2ccccc2Sc2ccccc21)NNC(=S)Nc1ccc(Cl)cc1	63*	19	31	9	-4	51*
Cc1ccc(O)c(C(=O)c2cnc3c(c2)c(=O)n(C)c(=O)n3C)c1	0	-2	1	-12	-5	.
N#Cc1c(-c2cccs2)nc(SCc2ccc(Cl)cc2)[nH]c1=O	96*	21	.	.	39	71*
Cc1ccc(S(=O)(=O)N/N=C/c2cccc([N+](=O)[O-])c2)cc1	0	17	-5	.	2	.
CCCCOCCCNC(=O)C[C@@H]1C[C@@]2(C(=O)OC)CC(C)(C)CC=C2N(Cc2ccco2)C1=O	0	.	.	.	.	.
COc1ccc(CNC(=S)NC2CCCC2)cc1	-2	6	17	-1	-2	.
O=C1c2ccccc2C(=O)N1c1ccc(Cc2ccncc2)cc1	54*	9	-8	-4	6	16	MPTP abs DR=i;MPTP counter DR=27*
COc1ccc(CNc2ncnc3c2[nH]c2ccccc23)cc1	91*	15	15	43	3	91*
Clc1ccc(-c2nc3ccccc3nc2-c2ccccc2)cc1	55*	-23	31	2	-28	-6	MPTP abs DR=19*;MPTP counter DR=>80
